For 40 sequences, PBM binding z-score results are on record in the supplement of paper PMC6555819.

The test system of the assay is VDR:RXRa (NR concentration 270 nM, RXRa partner concentration 90 nM). Put plainly: PBM binding z-score (relative to random genomic background probes); higher = stronger binding; sequences stand for … in GC…GCGATTGACAGCGTAGAATGAAGG
The protocol: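 Protein-binding microarray (Agilent 4x180K custom design, double-stranded 60-nt probes: 5' GC cap, 34-nt variable region, 24-nt constant primer region; full probe sequence given). Purified or IVT nuclear receptor:RXRα heterodimers (3:1 NR:RXRα, mostly 270:90 nM) or homodimers were incubated for 1 h in PBS with 2% milk and no ligand, then detected with Alexa488 antibodies. Fluorescence from o1-orientation probes (~5 replicates averaged) was converted to z-scores against 500 random hg19 background probes. Variable regions are seed direct-repeat (DR0–DR5) sites, all their single-nucleotide variants and half-site ablations.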
In turn, CGAACTAGGTCATTGACAGTACAGTGAATAGTAA came in with a PBM binding z-score of 2.57.
CGTCCAAGGTCAGCAGGTCCGTGAAAGCGACGTG registered a PBM binding z-score of 6.
The result for TCTTGTAGATCAACAGGAGGGTAAGAAAGATCGA reads 0.029; that for CGAACTAGGTCATACAGGACAGTGAATACATTGA, 3.99; that for CTCGAAAGGTCGGTTGAGCTGAGTATACGGATAA, 0.528.
Take TTACCAAGGTTAAGGTCGTTGATCCCTCTGTAGA: the PBM binding z-score amounted to 3.3.
With CCTAGTTGGCCAGGAGGTCACACACCGGATATGA the figure was 3.63; with CCTCGGAAGACAACAGGAGGTCAGAGCTGCCAGA, 1.5; with CCTAGCAGGCCAATCTGGGTCACGCAAGGCTTGA, 1.14.
In the case of TATACAGGGTCAAAGGCCATAGTACGAATGTCGA, the PBM binding z-score was determined as 5.08.
In turn, CAAACTAGGTCACCGGAAGGGCAAAGTCCGCATG gave a PBM binding z-score of 3.81.
ACTAGCCGGCCAAGTTTGGGTCACTCAAACAAAG: the PBM binding z-score came to 0.6.
TATGCTAGGTCAGTTGGTCAGCTAACGAGCTGCC yielded a PBM binding z-score of 0.137.
TCTGCTAGGGCAGTTGGTCAGCTAACGAGCTGCC had a PBM binding z-score of -0.663.
In turn, TCGAGTAGGTTACCAATGGGGCATTCGGCTTTCT yielded a PBM binding z-score of 0.0858.
With CAAACTAGGACACAGAGGTCAAAGTCCGTGCGTA the figure was 5.69; with CTCGAAAGGTCGGTTTAGGTGAGTATACGGATAA, 1.28; with ACTACAGGGTCACTAGGCCAGAGTAGGTACGAAT, 3.76.
Sequence CCTACTGGGCCATCAGGTCACTGATATCAACGTT returned a PBM binding z-score of 1.34.
The result for CGTCCAAGGTCAGAGAGATCAGTGAATGCCGAGT reads 3.72; that for CAAACTAGATCACAGAGGTCAAAGTCCGTGCGTA, 5.7; that for ATATGTAGGTTATATCCGGGTCATTCAGGCTATG, 4.11.
As to TCGAGTAGATTAGGGGCATTCAGAATGGCGTCGA, the PBM binding z-score came to 0.295.
Regarding ATCTCTATGTAAAGATAGTTCAGTGAATGCAAAT, the PBM binding z-score was found to be 0.557.
The result for CGTCCAAGGTCAGAGAGGTCAGTAAATGCCGAGT reads 7.22; that for ATCGAAAGGTGGAGGTGAGTATAGAGAAAGGGAA, 0.346; that for CGTTCAAGGTCAGCAGGTCAGTGAAAGCGACGTG, 4.25.
The result for GGAACGAGGGCATAGTTGATAGCATCTGTCGACG reads 0.655; that for GCGACTGGGGCACAGCAGGTTACCATAAGGTTGG, -0.208; that for CAAACTAGGTCACGAAAGGTAAAAGTCGAATGAC, 3.25.
TGTCAAAGTTCACAGGTAACGTAAGTATCCACAC displayed a PBM binding z-score of 4.54.
Take CTACCAAGGTGAACAAGGTCGTTGGTTACTATTC: the PBM binding z-score turned out to be 5.92.
On to CATACAGGTTCAGCTAGGCCAGAGTAGGGACGGC, for which the PBM binding z-score is 1.99.
Regarding CCTAGCAGCCCAATCTGGGTCACTCAAGGCTTGA, the PBM binding z-score turned out to be 0.11.
With TAGCCTAGGTCATTGGGCCAGCATAGTACGCATC the figure was 2.14; with ATCGAAAGGTCGTCAGGTGAGTATACAGAAAGGC, 3.72.
In turn, CCTTACGGATCACTCCAGGTTATAGCATCGGAGT showed a PBM binding z-score of 0.59.
With CCGAGTAGGTTAAGGGGCATTCAGGCAACGGTGA the figure was 0.877; with CCCTACGGGTCACGAGGTTATAGCACGACGAGCG, 5.13; with CGGCAAAGTTCAAGGTAACGTAACAGAAAGCAGC, 3.52.
